Data on 25 compounds can be found in PubChem BioAssay (NCI).

The panel holds about 83,000 compounds, 20% with a hit somewhere; the sample as a whole holds those more often.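 Step 1: grow cells in 96-well plates. Step 2: add test compound at a single concentration. Step 3: incubate 48 h. Step 4: record percent growth.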 A number with no mark means an inactive call. Activity calls are given as the source filed them. How the source made its calls: active means growth percent below 10; inactive means the rest.

The test concerns NCI-H522 lung. Kind of test: NCI-60 one-dose screen, 48 h (100 = growth as untreated, 0 = no growth, -100 = all killed). As to conditions: 10 µM.
Turning to `O=C(/C=C1\C(=O)N(Cc2ccccc2)c2ccccc21)c1ccc(OCCN2CCCCC2)cc1`, the growth is -44.5% (active). On to `COc1ccc(CN2C(=O)/C(=C\C(=O)c3ccc(OCCN4CCCC4)cc3)c3ccccc32)cc1`, for which the growth was 31.9%. As to `C[C@@H](c1ccc2c(c1)[nH]c1ccc(Cl)cc12)c1nc2ccccc2[nH]1`, the growth is 78.7%. To `c1ccc(-c2cn3ccnc3c(-c3ccc4ncn(C5CCCCC5)c4c3)n2)cc1` belongs 41.9%. As to `C[C@@H](c1ccc2c(c1)[nH]c1ccc(Cl)cc12)c1nc2ccc(Cl)cc2[nH]1`, the growth was 43.6%. With `COc1cc(CNC(=O)CCCC/C=C/C(C)C)ccc1OCc1nnc(Nc2ccccc2F)o1`, the growth was 60.3%. As to `Cc1c(CN(C)C)cc(C(C)C)cc1C(C)C`, the growth is 85%. As for `O=S(=O)(O)c1ccc2c(c1)Sc1cc(S(=O)(=O)O)ccc1O2`, the growth was 107%. Consider `COc1ccc(Cn2cc3c(c2-c2ccccc2)CCc2cnoc2-3)cc1N`, for which the growth is 33.8%. For `COc1ccc(/C=C(/C(=O)N2CCN(c3ccc(C)cc3)CC2)c2cc(OC)c(OC)c(OC)c2)cc1N`, the growth is -12.8% (active). `C=CCN(C)C`: the growth is 93.7%. Take `CCNc1nnc(COc2ccc(CNC(=O)CCCC/C=C/C(C)C)cc2OC)o1`: the growth is 83.7%. `COc1ccc2oc(=O)cc(CN3C(=O)S/C(=C\c4ccc(Cl)cc4)C3=O)c2c1`: the growth is 79.6%. As to `CC(C)OC(=O)Nn1cnc2ccccc21`, the growth was 103%. To `COc1ccc(Cn2cc3c(c2-c2ccc(OC)cc2)CCc2cnoc2-3)cc1` belongs 11.1%; to `COc1cc(Cn2ccc3c2-c2oncc2CC3)cc(OC)c1`, 29.3%; to `COc1cccc(Cn2cc3c(c2)-c2oncc2CC3)c1`, 29.5%. `COc1ccc(C2=C/C(=C\c3ccc(Cl)cc3)C(=O)NN2C(=S)NN)cc1`: the growth was 83.9%.

Take `COc1ccc(Cn2cc3c(c2)-c2oncc2CC3)cc1OC`: the growth was 20.5%. Regarding `COc1ccccc1Nc1nnc(COc2ccc(CNC(=O)CCCC/C=C/C(C)C)cc2OC)o1`, the growth is 81%. As to `N=c1c2c(=O)n3c(nc2nc2sc4ccc(Cl)cc4n12)-c1ccccc1Sc1ccccc1-3`, the growth was 12.9%.

Consider `CCCC(=O)NNc1[nH]c(-c2cc(OC)c(OC)c(OC)c2)cc1C(=O)OCC`, for which the growth was 105%. `COc1ccc(Cn2cc3c(c2-c2ccc(O)cc2)CCc2cnoc2-3)cc1`: the growth was 35.7%.

As for `COc1ccc(OC)c(Cn2cc3c(c2-c2ccccc2)CCc2cnoc2-3)c1`, the growth was 56.4%. As for `CCCCCCCCCCCCCCCCCC1=NCCN1CS(=O)(=O)O`, the growth is 84.5%.
